Screening results: PubChem BioAssay, National Center for Advancing Translational Sciences (NCATS)
Sampled rows, rich in hits. Any-hit rate of the full collection: about 6.1%.
VP16 counter – VP16 counterscreen qHTS for inhibitors of ROR gamma transcriptional activity; Drosophila S2 Gal4-VP16 UAS-luciferase, luminescence, 20 h; Potency, µM (top dose mostly 53.6 µM), actives largely listed as inhibitors; 310,000 compounds, 3.5% hits;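 also: Gal4-VP16 expression switched on by copper sulfate through the metallothionein promoter; nearly all actives have a fitted effect of over 50% in size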
RORg inh – qHTS for inhibitors of ROR gamma transcriptional activity. Nuclear receptor ROR-gamma (Mus musculus), P51450. Drosophila S2 Gal4-RORgamma UAS-luciferase reporter, 20 h. Potency, µM (series often up to 53.6 µM), usual class: inhibitors. 310,000 compounds, 5.4% hits; also: nearly all actives have a fitted effect of over 60% in size
Target sequence (P51450 whole entry, looked up, the tested form may be a part): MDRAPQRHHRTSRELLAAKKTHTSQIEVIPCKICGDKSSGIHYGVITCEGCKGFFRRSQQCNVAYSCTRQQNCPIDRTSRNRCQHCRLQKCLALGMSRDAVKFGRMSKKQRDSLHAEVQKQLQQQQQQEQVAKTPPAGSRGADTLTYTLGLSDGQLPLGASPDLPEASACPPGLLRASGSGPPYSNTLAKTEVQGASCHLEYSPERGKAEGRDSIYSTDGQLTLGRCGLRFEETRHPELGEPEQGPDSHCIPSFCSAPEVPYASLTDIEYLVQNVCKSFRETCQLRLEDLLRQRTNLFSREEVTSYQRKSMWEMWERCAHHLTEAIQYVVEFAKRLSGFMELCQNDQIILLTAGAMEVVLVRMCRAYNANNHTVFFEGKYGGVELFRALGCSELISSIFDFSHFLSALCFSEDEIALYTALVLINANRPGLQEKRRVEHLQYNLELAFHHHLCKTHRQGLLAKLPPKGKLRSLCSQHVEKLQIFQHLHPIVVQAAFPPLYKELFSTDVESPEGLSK
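Drosophila S2 cells stably expressing Gal4-DBD/mouse RORγ fusion under metallothionein promoter plus UAS-luciferase; compound 1 h, then 700 uM CuSO4 induction for 20 h at ambient temperature; inhibition read as reduced luminescence.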
HepG2 viability – qHTS for Inhibitors of TGF-b: Cytotox Counterscreen. Potency, µM (highest dose often 46.1 µM), hits mostly cytotoxic. 410,000 compounds, 0.76% hits. AID 588856, 2011. HepG2 CAGA-GFP viability, ATP luminescence, 18 h
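HepG2 CAGA-GFP cells (1000/well, DMEM with 1% FBS) received compound, then TGF-beta at 500 pg/mL final, and were incubated 18 hours at 37 degrees C. Viability was read by CellTiter-Glo luminescence. Media-only wells were set as complete cell-killing and DMSO as no toxicity.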
TGFb SMAD3 inh – qHTS for Inhibitors of TGF-b | HepG2 CAGA-GFP TGF-b/SMAD3 reporter, GFP fluorescence, 18 h; TGF-beta stimulated, 500 pg/mL final | Potency, µM (top dose mostly 46.1 µM), usual class: inhibitors | 410,000 compounds, 1.2% hits | AID 588855, 2011; also: nearly all actives have a fitted effect of over 65% in size
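Cell-based qHTS in HEPG2 carrying a CAGA-GFP Smad reporter; compounds added before 500 pg/mL final TGF-beta, 18 h incubation at 37 degrees C, GFP fluorescence quantified per cell by imaging cytometry.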
ATXN2 expr inh – Primary qHTS for Inhibitors of ATXN expression | 360,000 compounds, 0.72% hits | AID 1745845, 2022 | Potency, µM (highest dose often 57 µM), hits mostly inhibitors | HEK-293 ATXN2-luciferase reporter, luminescence, 24 h; also: nearly all actives have a fitted effect of over 55% in size
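qHTS (up to 57 uM final) was run with 24 h compound exposure of reporter cells at 37 °C. Each well was multiplexed: SteadyGlo luminescence measured ATXN2-luciferase expression after a fluorogenic Gly-Phe-AFC viability readout (25 uM final).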
ATXN viability – Viability Counterscreen for Primary qHTS for Inhibitors of ATXN expression. S2 cells (HEK-293 line with an ATXN2-luciferase reporter) viability, CellTiter-Fluor protease fluorescence, 24 h. Potency, µM (highest dose often 56.7 µM), most hits filed as cytotoxic. 400,000 compounds, 0.49% hits. AID 651635, 2014; also: nearly all actives have a fitted effect of over 40% in size
Hits are given with their value; – = inactive; ? = inconclusive; · = no result given; [ ] = dose if it differs, or a comment. Calls follow the shape of the dose curve; as a rule, active = well fitted curve in the direction sought with a large enough effect; inconclusive = small, poorly fitted or top-dose-only effect, or another doubt; inactive = no such curve, though single readings can be large; an effect the other way counts as inactive or inconclusive.

SMILES	VP16 counter	RORg inh	HepG2 viability	TGFb SMAD3 inh	ATXN2 expr inh	ATXN viability
CCOc1ccc(OCC)c(NS(=O)(=O)c2cc(Br)cc3c2N(C(C)=O)C(C)C3)c1 (centres undefined)	·	·	–	?	–	–
CCCC(=O)NC(=S)Nc1cccc(NC(=O)c2ccc(Cl)cc2Cl)c1	?	10µM	–	–	–	–
COc1ccc(-c2nnc(SCC(=O)Nc3cc(C)on3)o2)cc1	?	11µM	–	–	·	–
O=C(N/C(=C/c1cccnc1)C(=O)N1CCCCCC1)c1cccc(Br)c1	?	10µM	–	–	–	–
C[C@]12CC[C@@H]3c4ccc(O)cc4CC[C@H]3[C@@H]1CCC2OC(=O)CCC1CCCC1 (some centres undefined)	?	–[10 µM]	·	·	·	·
CC1CC2C3CCC4=CC(=O)C=C[C@]4(C)[C@@]3(Cl)C(O)C[C@]2(C)C1(OC(=O)c1ccco1)C(=O)CCl (some centres undefined)	–	15.8µM	·	·	·	·
COc1ccc(O)c(/C=N/NC(=O)c2c(C)nnn2-c2nonc2N)c1	?	11.2µM	–	–	?	–
CCOc1ccc(-c2nnc(SCC(=O)NCCC(C)C)nc2-c2ccc(OCC)c(OC)c2)cc1OC	·	·	–	–	·	·
CCOCCCN1C(=O)CN(C2CCCCCC2)C(=O)C1c1ccc(OC(C)C)c(OC)c1 (centres undefined)	·	·	–	–	·	·
Cc1cc2nc(-c3ccccc3)cc(=O)n2[nH]1	?	12.6µM	–	–	–	–
C=C(C(C)=O)C(O)c1ccco1 (centres undefined)	–	–	·	·	·	·
CCc1ccccc1NC(=O)c1cc(S(=O)(=O)N2CCc3ccccc32)cn1C	–	–	–	–	–	–
S=c1[nH]nc(C2CC2c2ccc(Cl)cc2)n1-c1ccc(Cl)cc1 (centres undefined)	?	2.2µM	–	?	–	–
COc1ccc(NC(=O)C2CCCN(c3ncnc4c3nc3n4CCCCC3)C2)c(OC)c1 (centres undefined)	·	·	–	–	–	–
CCN(CC)c1ccc(C(=O)N/N=C(\C)c2ccc(O)cc2)cc1	–	–	–	–	–	?
CC(C)(C)c1ccc(C(=O)NC2(C(F)(F)F)C(=O)Nc3c2c(=O)[nH]c(=O)n3-c2ccccc2)cc1 (centres undefined)	·	·	–	–	–	–
Cc1c(/C(O)=C2/C(=O)C(=O)N(CCN3CCOCC3)C2c2ccccn2)cnn1-c1ccccc1 (centres undefined)	?	1.12µM	–	–	?	–
c1ccc(-c2cc(-c3ccccc3)n3ncnc3n2)cc1	–[10 µM]	–	–	–	–	–
Cc1c(Cl)cccc1NC(=O)c1cc2nc(-c3ccc4c(c3)OCO4)cc(C(F)(F)F)n2n1	·	·	–	–	·	·
C=C(C)C1CC=C(C)/C(=N\NC(=S)Nc2ccc(C)cc2)C1 (centres undefined)	4.47µM	1.12µM	–	–	–	–
COc1cc(OC)c(OC)cc1/C=C/c1nc2ccccc2o1	·	·	–	–	·	·
CCc1cccc(CC)c1NC(=O)c1c(C)oc2ccc(O)c(CN3CCCC3)c12	·	·	–	–	–	15.8µM
O=C(O)c1ccc(N/N=C/C=C/c2ccccc2)cc1	1.1µM	11µM	–	–	–	–
COCCNC(=S)N(CCc1c(C)[nH]c2ccc(Cl)cc12)Cc1cccs1	?	?	–	?	?	?
COc1ccc(Cn2c(CO)cnc2SCc2ccc(F)cc2)cc1	·	·	–	–	–	–
SMILES	VP16 counter	RORg inh	HepG2 viability	TGFb SMAD3 inh	ATXN2 expr inh	ATXN viability
Cc1cccc(-c2c3c(=O)n(C)c(=O)n(C)c3c3cnc4ccccc4n23)c1	·	·	–	–	–	–
Cc1nn(CCc2n[nH]c(=S)n2-c2ccc(F)c(Cl)c2)c(C)c1[N+](=O)[O-]	?	7.1µM	–	–	–	–
C=C(C)CNC(=S)N/N=C(\C)c1ccc(-n2ccnc2)cc1	7.9µM	6.3µM	–	–	–	–
Cc1cccnc1Nc1nc(-c2ccccc2)cs1	·	·	–	?	–	–
CCOC(=O)C1(CC2CCCCO2)CCN(Cc2nccn2-c2ccc(OC)cc2)CC1 (centres undefined)	?	7.1µM	–	–	–	–
CCCS(=O)(=O)NCc1c(C)ncc2c1CCN(C(=O)/C=C/c1cccc(Cl)c1)C2	·	·	·	·	·	–
Cc1nn(-c2ccc(F)cc2)c(Cl)c1/C=N/NC(=O)c1ccc(O)cc1	2.24µM	?	–	–	–	–
CCc1c(-c2n[nH]c(=S)n2Cc2ccccc2)csc1C	7.9µM	2.2µM	–	–	–	–
COc1ccc(/C=N/Nc2ncnc3sc4c(c23)CCCC4)cc1OC	3.98µM	3.16µM	–	–	–	·
C/C(=N/NC(=O)c1ccc2c(c1)OCO2)c1ccc(Br)s1	?	2.8µM	–	–	·	?
CCOCCc1nn2c(=O)cc(COC(=O)c3ccco3)nc2s1	·	·	–	–	–	–
O=C(Nc1nc2c(s1)CCCC2)c1cccc(S(=O)(=O)N2CCCc3ccccc32)c1	12.6µM	3.16µM	–	?	–	–
CN=c1scc(-c2ccc([N+](=O)[O-])cc2)n1/N=C/c1ccco1	–	–	–	–	–	–
Oc1ccc(/C=N/Nc2cccc3cccnc23)c(O)c1	–[0.365 µM]	2.5µM	–	?	–	?
Fc1ccc(NC(=S)NNc2ncc(C(F)(F)F)cc2Cl)c(F)c1	?	5µM	–	?	14µM	–
COC(=O)c1scc(-c2ccc(C)cc2)c1S(=O)(=O)N1CCN(c2ccc(C(C)=O)cc2)CC1	·	·	–	?	–	–
O=C(COc1cccc2cccnc12)NNC(=S)Nc1ccccc1	–	0.891µM	·	·	·	·
Cc1cc(OCC(=O)Nc2ccncc2)cc(C)c1Br	11µM	–	–	–	–	–
O=C(OCCNc1nc(-c2ccccc2)nc2ccccc12)c1cccnc1	–	?	–	–	·	?
Fc1ccc(/C=N/NC(=S)Nc2ccc(Cl)cc2)cc1F	1.4µM	0.71µM	–	–	–	–
C[C@H](NC(=O)c1nc[nH]c1C(=O)N[C@@H](Cc1ccccc1)C(=O)OC(C)(C)C)C(=O)OC(C)(C)C	?	11.2µM	15.8µM	?	?	·
